The source of these data is the supplement of paper PMC10105736.

What all share (experiment): MAPPIT interaction score (arbitrary units); higher = stronger binary interaction signal, active = hit call of the paper
One assay addresses Nedd4. As to conditions: pair source set: Lit-BM-16.
In another assay the target is Mzt1. To be noted: MAPPIT configuration: N-N; pair source set: RRS.
Another assay deals with Mkk4. As to conditions: MAPPIT configuration: N-N; pair source set: DPIM.
A further assay addresses Orai. To be noted: MAPPIT configuration: N-N; pair source set: DPIM.
Another assay has as its target Nacalpha. As to conditions: MAPPIT configuration: N-N; pair source set: DPIM.
Another assay deals with MYPT-75D. As to conditions: pair source set: Lit-BM-16.
For another assay, the target named is Mbs. To be noted: MAPPIT configuration: N-N; pair source set: Lit-BM-16.
The next assay has as its target Nop17l. As to conditions: MAPPIT configuration: N-N; pair source set: Lit-BM-16.
Another assay deals with Tm1. To be noted: MAPPIT configuration: N-C; pair source set: Lit-BM-16.
In a further assay the target is Zasp66. As to conditions: pair source set: Lit-BM-16.
Another assay has as its target elm. As to conditions: MAPPIT configuration: N-N; pair source set: Lit-BS-16.
The next assay addresses Mpcp2. To be noted: MAPPIT configuration: N-N; pair source set: Lit-BS-16.
Another assay concerns the target mod(mdg4). To be noted: MAPPIT configuration: N-N; pair source set: Lit-BS-16.
For another assay, the target named is MESK2. To be noted: MAPPIT configuration: N-N; pair source set: DPIM.
Another assay addresses Naa30A. As to conditions: MAPPIT configuration: N-N; pair source set: Curagen_high_conf.
For the next assay, the target named is MagR. To be noted: MAPPIT configuration: N-N; pair source set: Lit-BS-16.
The next assay deals with Polr1B. As to conditions: MAPPIT configuration: N-N; pair source set: DPIM.
The next assay has as its target pav. To be noted: MAPPIT configuration: N-N; pair source set: DPIM.
For the next assay, the target named is Mettl14. To be noted: MAPPIT configuration: N-N; pair source set: DPIM.
The next assay concerns the target Rnmt. As to conditions: MAPPIT configuration: N-N; pair source set: DPIM.
A further assay concerns the target ND-ACP. As to conditions: MAPPIT configuration: N-N; pair source set: Lit-BS-16.
Another assay deals with MED8.

A number with no mark means an inactive call.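 Rule for the calls: active = MAPPIT score above the 99th percentile of random reference set scores in the same batch; inactive = at or below it.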
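Note: HEK293T cells with Epo stimulation, STAT-responsive firefly luciferase reporter, fold induction versus unstimulated cells divided by the larger fold induction of two negative controls lacking either bait or prey.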

B1: comm (protein)
chain: MISTTDYPTVETTTTAEELYAEYISAPASSMSPAAIAEHLQQNQITFEIPSAHDLRHIDALNSFNALLQRIGNAAVSYDPAPPSGWSPDGSISTEQLSKSVVLDLADLRDRSEESGESSWWSQIFGDADMHVIINYLWIGVVSSLVILSLVFILFSCYFYRKFRTWKKCNKDIRAQIHAASDSYSSHLVGCDASRLLLHQQMQHPHHRSSEAGFYQIESPPCYTIATGLPSYDEALHHQPRHFAYGMKFVYPSLAAVHHHHHCISNWEKQEPLNKLQKCKLSAAAAVEEDKADSSSSTSASASPSSSESSNLATATPAICINMPSGRQDEEVDNSDSDSAIAVAVAVAQSLQPAAPADDDCASLVVVVAA
Turning to B1, the results for the MAPPIT interaction score with Nedd4 (MAPPIT configuration: N-C) and with Nedd4 (MAPPIT configuration: N-N) were 1.86 and -0.264, respectively.

B2: Ror (protein)
chain: MNKYSAFIVCISLVLLFTKKDVGSHNVDSRIYGFQQSSGICHIYNGTICRDVLSNAHVFVSPNLTMNDLEERLKAAYGVIKESKDMNANCRMYALPSLCFSSMPICRTPERTNLLYFANVATNAKQLKNVSIRRKRTKSKDIKNISIFKKKSTIYEDVFSTDISSKYPPTRESENLKRICREECELLENELCQKEYAIAKRHPVIGMVGVEDCQKLPQHKDCLSLGITIEVDKTENCYWEDGSTYRGVANVSASGKPCLRWSWLMKEISDFPELIGQNYCRNPGSVENSPWCFVDSSRERIIELCDIPKCADKIWIAIVGTTAAIILIFIIIFAIILFKRRTIMHYGMRNIHNINTPSADKNIYGNSQLNNAQDAGRGNLGNLSDHVALNSKLIERNTLLRINHFTLQDVEFLEELGEGAFGKVYKGQLLQPNKTTITVAIKALKENASVKTQQDFKREIELISDLKHQNIVCILGVVLNKEPYCMLFEYMANGDLHEFLISNSPTEGKSLSQLEFLQIALQISEGMQYLSAHHYVHRDLAARNCLVNEGLVVKISDFGLSRDIYSSDYYRVQSKSLLPVRWMPSESILYGKFTTESDVWSFGVVLWEIYSYGMQPYYGFSNQEVINLIRSRQLLSAPENCPTAVYSLMIECWHEQSVKRPTFTDISNRLKTWHEGHFKASNPEM
Turning to B2, the MAPPIT interaction score with Mzt1 was -0.491.

B3: porin (protein)
chain: MAPPSYSDLGKQARDIFSKGYNFGLWKLDLKTKTSSGIEFNTAGHSNQESGKVFGSLETKYKVKDYGLTLTEKWNTDNTLFTEVAVQDQLLEGLKLSLEGNFAPQSGNKNGKFKVAYGHENVKADSDVNIDLKGPLINASAVLGYQGWLAGYQTAFDTQQSKLTTNNFALGYTTKDFVLHTAVNDGQEFSGSIFQRTSDKLDVGVQLSWASGTSNTKFAIGAKYQLDDDASVRAKVNNASQVGLGYQQKLRDGVTLTLSTLVDGKNFNAGGHKIGVGLELEA
Turning to B3, the MAPPIT interaction score is 1.64 in the assay with Mkk4 and 1.31 in the assay with Orai.

B4: eIF3j (protein)
chain: MADDWESAADSEVVIRPTAAASVNKWEGEDEDEDIKDSWEDEEEKKDEEKPTKTEAPAKPKPNKALKAKLEQQALLEEEAEAKRLANLSPAEKLAEKLRLQKIQEASDLKHAQEAFGVTSTCGGLDAFNPETKEEFKEFGATLSWKVGQFRESEHFPQFVEDLVRSLCVNLSAADIKKVKMNVEILHSEKLKLEKANAKKPAGKGKGKVTLRTENDDIDGYQKYGNDFTEDYDDFM
As for B4, in the assay with Nacalpha, the MAPPIT interaction score is 0.261.

B5: flw (protein)
chain: MGDFDLNVDSLIQRLLEMRSCRTGKQVQMTEAEVRGLCLKSREIFLQQPILLELEAPLIICGDIHGQYTDLLRLFEYGGFPPAANYLFLGDYVDRGKQSLETICLLLAYKIKYPENFFLLRGNHECASINRIYGFYDECKRRYNVKLWKTFTDCFNCLPVAAIIDEKIFCCHGGLSPDLQGMEQIRRLMRPTDVPDTGLLCDLLWSDPDKDVQGWGENDRGVSFTFGVDVVSKFLNRHELDLICRAHQVVEDGYEFFARRQLVTLFSAPNYCGEFDNAGGMMTVDDTLMCSFQILKPSEKKAKYLYSGMNSSRPTTPQRSAPMLATNKKK
Consider B5, for which the MAPPIT interaction score with MYPT-75D (MAPPIT configuration: N-C) was 0.517; with MYPT-75D (MAPPIT configuration: N-N) it was -0.255; with Mbs it was -0.0767; with Nop17l, -0.464; with Tm1, 1.19; in the assay with Zasp66 (MAPPIT configuration: N-C) it was 0.478. Moreover, the MAPPIT interaction score in the assay with Zasp66 (MAPPIT configuration: N-N) is 0.558; with elm, -0.48.

B6: 4E-T (protein)
chain: MDTSKISARYSKVDLLALRYEGKSRQRPQCSTRLELQTLGFWKINLNTAALTVSSAYSNQNKNRLSPEADNSSLICSNSSSISSRRAMRNRERANNYYQRFVPTDSLLISGEDKDKDALSHGQPYKLNIIDHRSISSSHLMPAFAKRRFVISKGSNSEESNEGINTCASKGKAASSPSRKGSELDTAETCLNFVQPDHDQCMSSSPTFSTSRQERRIGSGRLLPRSDNWDYKNEKTVEASIENEKETSPNGSGSTSSLNQHNQSQHRSRTFSGRLVERVPEVTDRRFQYDSKKSFDRQGINNRRISGKEPFSTQSRSKRGNSYLIHEEPEWFSAGPKSQLETIDLHGFEDLEKNEERSVTEDKNNQIQQLDKNLDAQASKDEASMRNSNDSLNFREVIPSDEKKHTDENVVTSIQNSTDLGHPNKNKPIQMQPSQNPESEFNFDAFLNMHPLDNSVLSNDETGKSDSKGTSRFSRWFRQKEAANNNEFPGFRESHAQEKRGIPSVKDLEAQMIKVDMRTDLINPIAGSLCQTVQMEKPIARDTEAFKKLLQQLGSQARQHHPCNDDCRTINLSNIANHVHLESKLHQKINDGHLQQPELSVNVPTMPTSSHVFLQKRLEIQHLIQRLHCGDVSHDFLEKELDNPSTPAATKDVIATVLNEYSHSKRNPVVTGDPNIFTQQSFLQPQSVHQHYSQELHSQNTANHTINQLISHGNSPTPLAFTPTSVLRKMTADKDTQSPSTYCQNPQYHVHQQNAKQVGTRENVLEPQLTATMAVQPRMILGGGNFAIGQNNQHLSPNMSQSRNQQVLKWTSGNMQMVHGKTFGRPILKGGLNSMPHSNSALPFTAHKIEMQPIHQPHLQQQQHRFKAVQSVESNLNTESVHQNITSPVGWHQLYMQHQQQHHHTRQQLSQRVIYGEMHRQSNPQMSPPVPGFSDSSDSGNVIKANSLTSPSYQRDERISSPTNQLAQWFSPELLAKASAGKLPLLNVNQALSLEEFERSIQHSSGVVHN
Regarding B6, the MAPPIT interaction score with Mpcp2 was 0.135; with mod(mdg4) it was -0.246.

B7: SdhB (protein)
chain: MLATEARQILSRVGSLVARNQMRAISNGTAQLEQQAQPKEAQEPQIKKFEIYRWNPDNAGEKPYMQTYEVDLRECGPMVLDALIKIKNEMDPTLTFRRSCREGICGSCAMNIGGTNTLACISKIDINTSKSLKVYPLPHMYVVRDLVPDMNNFYEQYRNIQPWLQRKNEAGEKKGKAQYLQSVEDRSKLDGLYECILCACCSTSCPSYWWNAEKYLGPAVLMQAYRWIIDSRDENSAERLNKLKDPFSVYRCHTIMNCTRTCPKGLNPGRAIAEIKKLLSGLASKPAPKLETAALHK
On to B7, for which the MAPPIT interaction score with MESK2 is 0.135.

B8: Naa35 (protein)
chain: MYPSTLPAEADPSTMNGSSVAEPPDFQAATAAAAAAARASSLEQDEWSVGECGFLDPDVQRTMRSGSAAEDITQYPMHGWVDVTKEFHDACAELQPGELAQDMLFGLFEAMSAIEIMDPKMDVGMGFDKQDLPPPSFEAAIATGAIKLDDLTPSELIGIYDALFSCLVSWLEGNSMDQVLFTCLYLHAPAQIKDKALRVFCTAVRNLIVVIKKIIAVAAVNEEEDFQLYGNSALLAAEKAQPATVYSSLKDVEDELIRKCKKLTSTEDWMAVVHRLRFMRHLFQVIYHVEQMASNDTVDDKVDIYKILLVASEMLPGIRNTLDRGTQPEKGSDAPNPMGFSPRIHDRSQPPAFPRSIKIRDRPSSYQFLEEMISRFKYACKVTKYKDYYSALNFFIEYSKKSGQCILSRSVLQTLFSANMRMAHGKLPMKQFLRHSVQVFNSPPVLNAKHPVAADPKVQQHLENFFRYCINMNTFTQFIRICGFNRARQRDKLARLIENFDTIQVDAARLDSMMNQLANERAMEGNEPMATALKHSTHFSTWVLYNCFRAMLIFLMSGFELELYAVHEFLYIYWYPYEFLIGFLVSALTRTENILLAQEEYAEHQSKTQSGGSGAAKNRKAAKPKKNKKTQRPYRAEIVFYHALLSLCGGMYKAMGALTKDGRVRLPLSKFDNEEIRYNRRFLPFATLTSPPPVSYAEFKNVREHMMRHSVEDLYTYAAKHFDQARNVLESIQNPDQEMLDLLQIARTNFVVMNVLARGHQKEVKRQPEFDFSKHSYFPIIKLK
Turning to B8, the MAPPIT interaction score with Naa30A is 3.72 (active).

B9: Hakai (protein)
chain: MDTEEVKRGRGRGRGTRARGRGRGRGRGRGKKIDDSSIADAAALAASSCAALEDSPGRLDASEDSVMQELDKDGELETPGALEEPLPHGALGAVAASGNMTPATQQPQVLQQVPPPVMSQTTISLSLARAVDMEADISQLEAPTFTTLSRGPPEPMLRLKWNHKVSLIGEKVLNPMIHCCDQCDKPILVYGRMIPCKHVFCLKCARAEPIKSCPRCTDKVLRVEQSGLGTVFMCTHGGSRYGSSGCRRTYLSQRDLQAHINHRHVAPQPPPLQPQPQLSAMAEQPKMTDLGGVGLGLELHKQRKLSESSVPISVSASIASRPVLSRLPLTGGVGNIGSIGSIPPPGSAAAAQNAIHGGHSTLTLANLTRINNANAQECHQGKASLHHTLKKGTPHQSESVADASYYSSVLASFGSAAGNPGSGPPGGGATAAAQPANPSGSHSAVGPGALIGGSTDAPTGGSSGNWQQSQYYR
In the case of B9, the MAPPIT interaction score with MagR is 2.01; with Polr1B, 0.0868; with pav, 0.0448.

B10: Hsp23 (protein)
chain: MANIPLLLSLADDLGRMSMVPFYEPYYCQRQRNPYLALVGPMEQQLRQLEKQVGASSGSSGAVSKIGKDGFQVCMDVSHFKPSELVVKVQDNSVLVEGNHEEREDDHGFITRHFVRRYALPPGYEADKVASTLSSDGVLTIKVPKPPAIEDKGNERIVQIQQVGPAHLNVKENPKEAVEQDNGNDK
Take B10: the values for the MAPPIT interaction score with Mettl14 and in the assay with Rnmt were 1.35 and 1.27, respectively.

B11: DENR (protein)
chain: MTNEDVGTNSVADRLQLGPREGVTYPIQMKYCGHCTMPIEYCEYYPEYEKCKEWLELHMPDDFERLKIEEEAAAADGTDDDKKRQKRGGKGLLRVKKKEDVPKRICVSRAARGKKKSVTVVTGLSTFDIDLKVAAKFFGTKFACGSSVTGDDEIVIQGDVKDDLFDVIPEKWAEIDEDVIEDLGDQKRT
Regarding B11, in the assay with ND-ACP, the MAPPIT interaction score was 1.72.

B12: Trmt112 (protein)
chain: MKLSTYNFLTSVAIKGVKVGFPLKLTINKKEVVESEFNPTFVERILPKLDWSAVYGAAQVAELTEDIPAVQPENIVENELLLQKLHHLLFEIDVLEGQLECPETGRVFPISDGIPNMLLNEDEV
On to B12, for which the MAPPIT interaction score in the assay with MED8 (MAPPIT configuration: N-C, pair source set: screen_4) is 0.923; in the assay with MED8 (MAPPIT configuration: N-N, pair source set: Finley_Y2H), 1.99.
